# ChEMBL document CHEMBL3988442, “University of Dundee, Small-Polar-MMV Screening Library” (2021)
# The campaign covered roughly 67,000 compounds. About 300 (0.45%) showed an effect of 50% or more. This is one part of a sample in which strong results are shown more often than they occur.
# Target: Polyketide synthase Pks13 (Mycobacterium tuberculosis (strain ATCC 25618 / H37Rv)) (UniProt I6X8D2)
# Test: Mycobacterium tuberculosis Polyketide synthase 13 Thioesterase (PKS13)
# Type: functional
# Design: scale not given: in the data most compounds retested in dose-response had high values
# Settings: 30 µM
# Sequence of Polyketide synthase Pks13 (Mycobacterium tuberculosis (strain ATCC 25618 / H37Rv)) (I6X8D2 whole entry): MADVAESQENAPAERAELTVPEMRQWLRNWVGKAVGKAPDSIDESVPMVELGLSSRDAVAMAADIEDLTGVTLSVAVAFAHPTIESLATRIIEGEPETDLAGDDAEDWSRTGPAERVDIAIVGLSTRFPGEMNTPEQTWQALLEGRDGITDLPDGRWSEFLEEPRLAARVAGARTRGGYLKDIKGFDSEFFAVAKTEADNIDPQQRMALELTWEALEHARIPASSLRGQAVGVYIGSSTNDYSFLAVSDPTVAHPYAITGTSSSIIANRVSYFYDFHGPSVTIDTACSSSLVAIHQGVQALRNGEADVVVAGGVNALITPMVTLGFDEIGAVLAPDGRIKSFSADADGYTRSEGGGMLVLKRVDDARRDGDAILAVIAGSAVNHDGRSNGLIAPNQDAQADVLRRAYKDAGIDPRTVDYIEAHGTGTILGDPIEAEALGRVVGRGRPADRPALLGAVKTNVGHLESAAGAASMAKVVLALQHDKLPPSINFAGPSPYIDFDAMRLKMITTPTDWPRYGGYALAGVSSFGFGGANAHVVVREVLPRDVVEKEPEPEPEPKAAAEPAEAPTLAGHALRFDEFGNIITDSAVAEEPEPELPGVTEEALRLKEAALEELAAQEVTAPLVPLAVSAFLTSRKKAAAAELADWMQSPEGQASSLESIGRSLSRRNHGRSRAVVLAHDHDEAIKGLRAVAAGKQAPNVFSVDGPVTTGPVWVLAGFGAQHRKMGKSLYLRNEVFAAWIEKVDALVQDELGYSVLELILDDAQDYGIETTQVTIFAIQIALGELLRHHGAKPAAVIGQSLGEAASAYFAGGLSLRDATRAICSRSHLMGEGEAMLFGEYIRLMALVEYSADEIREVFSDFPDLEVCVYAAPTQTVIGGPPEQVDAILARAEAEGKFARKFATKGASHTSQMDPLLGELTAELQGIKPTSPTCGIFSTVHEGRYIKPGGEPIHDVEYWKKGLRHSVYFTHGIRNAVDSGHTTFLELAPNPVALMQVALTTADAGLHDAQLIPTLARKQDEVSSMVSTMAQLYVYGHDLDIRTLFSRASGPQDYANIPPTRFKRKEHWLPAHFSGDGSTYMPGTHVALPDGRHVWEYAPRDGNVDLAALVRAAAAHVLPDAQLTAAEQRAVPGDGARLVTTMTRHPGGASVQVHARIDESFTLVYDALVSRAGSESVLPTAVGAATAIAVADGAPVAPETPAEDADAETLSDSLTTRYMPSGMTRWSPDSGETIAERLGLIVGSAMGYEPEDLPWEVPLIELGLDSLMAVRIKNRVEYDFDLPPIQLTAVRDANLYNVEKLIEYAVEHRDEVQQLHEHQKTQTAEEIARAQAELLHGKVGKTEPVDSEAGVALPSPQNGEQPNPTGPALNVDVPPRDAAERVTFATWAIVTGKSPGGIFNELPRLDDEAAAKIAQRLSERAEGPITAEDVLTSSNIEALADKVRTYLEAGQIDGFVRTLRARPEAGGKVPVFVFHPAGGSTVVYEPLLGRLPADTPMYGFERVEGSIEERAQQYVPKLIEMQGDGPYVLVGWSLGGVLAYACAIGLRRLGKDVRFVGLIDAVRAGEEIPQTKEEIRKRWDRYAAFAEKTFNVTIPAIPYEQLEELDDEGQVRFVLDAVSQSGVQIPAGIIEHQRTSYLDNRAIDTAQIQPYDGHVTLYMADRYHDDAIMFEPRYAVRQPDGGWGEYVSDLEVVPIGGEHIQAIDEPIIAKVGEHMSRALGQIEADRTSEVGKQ
row,Structure (SMILES),Percent Effect
1,Cc1nc2c(cc1C(=O)O)CCN(CC1CC1)CC2,-19.8%
2,CCOCC1CCCN(C(=O)NCc2ccc(-c3ccn[nH]3)cc2)C1 (centres undefined),56.4%
3,Cc1ccc([C@]2(O)CC[C@H]3CN(Cc4cccc(Cl)c4Cl)C[C@H]32)nc1,-77.5%
4,O=C(c1cc2cc(F)ccc2[nH]1)N1CCC(Nc2cccnn2)CC1,-12.9%
5,CN(C)C(=O)c1cc2c(nc1NCC1CC1)CCNCC2,-20.1%
6,CC(C)c1cc(C(=O)N2C[C@H]3CC[C@@H]2CN(Cc2ccccn2)C3)no1,-30.6%
7,COc1ccc(OC)c(C(=O)N2C[C@H]3CC[C@@H]2CN(C)C3)c1,2.2%
8,Cc1cccc(OCc2ccc(C(=O)N3N=CCC3(O)C(F)(F)F)o2)c1 (centres undefined),45.3%
9,Cn1nc(-c2ccccc2)cc1[C@H]1CN2CC[C@H]1C[C@@H]2CNS(C)(=O)=O,-32.5%
10,O=C(C1CCC1)N1CCO[C@H]2[C@H](OCCCn3cccn3)CC[C@@H]21,-40.4%
11,Cn1ncc2c1CN(Cc1cccnc1)CC2COCC1CC1 (centres undefined),60.5%
12,COCCn1c2c(ccc1=O)CCN(Cc1ccoc1)CC2,19%
13,CC(C)[C@H](NC(=O)c1cccc(CCC(C)(C)O)c1)C(N)=O,5.12%
14,CSc1ccccc1CN1C[C@H]2C(=O)N(CC3CC3)C[C@@]2(C(=O)O)C1,-23%
15,O=c1ccc2c(n1CC1CCOCC1)CCN(Cc1ccoc1)CC2,52.6%
16,Cc1oncc1C(=O)N1CC[C@@H]2[C@@H]1CC(=O)N2Cc1cccnc1,10.2%
17,O=C(O)[C@]12CCCN(Cc3nccs3)[C@@H]1CCN(c1cnccn1)C2,-14.4%
18,Cc1cnn(CC(C)NCC(=O)NCCc2cccs2)c1 (centres undefined),-15.2%
19,CCN(CCC(F)(F)F)C(=O)Nc1cccc(N2CCOCC2)c1,-2.57%
20,COc1cccc(CN2CCC3(CCN(c4ncc(C)cn4)CC3)C2)c1,66.7%
21,Cc1cccc(CN2C[C@H](OCc3csc(C)n3)[C@H]3COC[C@H]32)n1,-2.96%
22,Cc1nccc([C@@H]2C[C@@H]3CCN(Cc4cccs4)C[C@H]3O2)n1,-9.54%

row,Structure (SMILES),Percent Effect
1,CCc1cc(C(=O)N2CCC(c3cc4ncccc4cn3)CC2)no1,-21.6%
2,O=C(C1CCC1)N1C[C@@H]2CC[C@H](C1)N(S(=O)(=O)c1ccccc1)C2,-44.5%
3,COCCN1CCCC2(CCN(c3nccnc3N(C)C)C2)C1=O (centres undefined),60.4%
4,Cc1n[nH]c(C)c1CCN(C)c1ccc(-c2nc(C3CC3)no2)cn1,62.8%
5,Cc1cccc(CN2C(=O)CC[C@@H]3[C@H]2CCN3C(=O)c2ccsc2)n1,-13.6%
6,CN(C)c1ncc2c(n1)C1(CCN(Cc3ccccc3)C1)COC2 (centres undefined),-6.74%
7,CC[C@H](C)[C@H](N)C(=O)Nc1nc(-c2cnc(N3CCOCC3)nc2)cs1,36.7%
8,O=C(c1cnc2c(cnn2C2CCCC2)c1)N1CCN(CCO)CC1,90.8%
9,CC(C)c1nc(CN(C)C2CCN(CCS(C)(=O)=O)C2)no1 (centres undefined),-22.6%
10,Cc1oc(C(C)C)cc1C(=O)N1C[C@H]2CC[C@@H]1CN(C(=O)N(C)C)C2,-5.27%
11,COCc1nc(C(=O)OCC2CCN(c3ccccc3)C2)cs1 (centres undefined),58.1%
12,CC(=O)NCCNC(=O)c1sc(-c2ccc(C)cc2C)nc1C,-6.1%
13,COc1ccccc1N1CCC(CNCc2cccc(OC)c2OC)C1 (centres undefined),-8.68%
14,O=C(NCCCn1nc2ccccn2c1=O)NCc1ccccc1,2.17%
15,CCc1nc2n(n1)CC(NCc1cnc(-c3ccccc3)nc1)CC2 (centres undefined),-15%
16,Cc1nc(CN2C(=O)CC[C@@H]3[C@H]2CCN3C(=O)C2CCOCC2)cs1,-22.6%
17,COc1ncccc1C(=O)N1CC[C@H]2C[C@@H](C)O[C@@H]2C1,-30.1%
18,Cc1nn(C)cc1-c1cc(C(F)F)n2nc(CCC(=O)O)nc2n1,16.4%
19,O=C(NCC1CC1)[C@H]1C[C@@H]2CCN(Cc3nccs3)C[C@@H]2O1,-42.1%
20,COc1ccc(C(=O)NC2CCN(c3ncccn3)CC2)cc1F,-18.2%
21,CC(C)Nc1nc2c(cc1C(=O)NCC1CC1)CCNCC2,51.7%
22,Cn1cnc(S(=O)(=O)N2CCO[C@H]3[C@H](OCC4CC4)CC[C@@H]32)c1,-28.3%

row,Structure (SMILES),Percent Effect
1,Cc1cc(C)n(CCN(C)c2ccc(-c3nc(C4CC4)no3)cn2)n1,0.156%
2,CCc1nnc(Nc2cccc(C3CCN(C(=O)CNC)CC3)n2)s1,-24.5%
3,CN(C)CC(=O)N1Cc2nc(C(=O)NCc3ccccc3)oc2C1,72.3%
4,Cn1ncc(C(=O)OCC2CCN(c3ccccc3)C2)c1C(F)F (centres undefined),11.4%
5,Cc1cccc(CN2C[C@@H]3COC[C@]3(COc3cccnc3)C2)n1,8.46%
6,Cn1cc(-c2ccnc(NCC3CC3)n2)cn1,-14.8%
7,O=C(NC[C@H]1C[C@@H]2CN(C(=O)c3ccno3)C[C@@H]2O1)C1CCC1,-26.6%
8,Fc1cnc(N2C[C@@H](OCC3CCOCC3)[C@H]3OCCC[C@H]32)nc1,-17.1%
9,Cc1cnc(N2C[C@@H]3CCN(CC4CC4)C(=O)[C@H]3C2)nc1,-1.64%
10,CN(C)C[C@H]1OC[C@@H]2CN(C(=O)NCc3cccnc3)CC[C@@H]21,1.8%
11,COc1cnc(N2CCN(C)CC2)nc1-c1ccnn1C,68%
12,N#Cc1cc(C#N)c(SCC(=O)NCc2ccc(F)cc2)nc1N,-6.72%
13,Cc1csc(CNc2nc3c(s2)c(C)nn3C)n1,24%
14,CCC[C@H]1CN(S(C)(=O)=O)C[C@@H]1NC(=O)COC(C)C,-31%
15,CC(C)(C)c1cc(NC(=O)CN2CCC(N3CCNC3=O)CC2)on1,80.9%
16,CC(Nc1cnn(C)c(=O)c1Cl)c1ccc(F)cc1 (centres undefined),-8.28%
17,CCS(=O)(=O)N1C[C@@H](C(=O)NC(C)C)[C@@]2(Cc3ccccc3C(=O)N2)C1,9.59%
18,COCCNC(=O)c1cn(C(C)(C)C)c2ncccc12,-9.36%
19,Cn1c(Cn2ncc(N3CCCC3)cc2=O)nc2ccccc21,-18.2%
20,Cc1noc([C@@H]2C[C@H]3OCC[C@H]3N(S(=O)(=O)c3ccccc3)C2)n1,-2.66%
21,CS(=O)(=O)N1CCO[C@@H]2CN(Cc3ccncc3)C[C@@H]2C1,-14.9%
22,Cc1cc(C)n(-c2cncc(NCCNS(C)(=O)=O)n2)n1,59.2%

row,Structure (SMILES),Percent Effect
1,CCOc1ccc2nc(CN3CCOC(CN)C3)ccc2c1 (centres undefined),70.3%
2,CN1CCCC[C@@H]2[C@H]1[C@@H](c1ccccc1)CCN2C(=O)c1cccnc1,9.14%
3,CCOC(=O)[C@]12CCCN(Cc3cccs3)C[C@H]1CN(C(C)C)C2,-0.678%
4,CNC(=O)c1cc2c(nc1NCC(C)C)CCN(S(=O)(=O)C1CC1)CC2,-13.9%
5,Cc1ccoc1-c1nnc(CN2CCOC(Cn3cccn3)C2)o1 (centres undefined),-3.25%
6,Cc1ccc(N2CC[C@H]3O[C@H](C(=O)NCc4ccco4)CC[C@H]32)nn1,-3.57%
7,COc1ccc2nc(C[C@@H]3C[C@@H](C(C)C)[C@H](CN)C=C3C)[nH]c2n1,56.2%
8,Cc1csc([C@H]2C[C@@H]3CCN(Cc4cc(C)on4)C[C@H]3O2)n1,-10.9%
9,CC1CCN(S(=O)(=O)c2cccn(CC(=O)NC(C)(C)C)c2=O)CC1,-9.8%
10,Cc1cc(C2CCCCN2C(=O)c2ccsc2)nc2nccn12 (centres undefined),84.3%
11,OCCCN1CCCC1c1nc(Cc2ccc(F)cc2)no1 (centres undefined),11.8%
12,CNc1ncc(CN(C)C(=O)c2cccc(-n3cnnc3)c2)cn1,-1.45%
13,CC(C)C(=O)N1CCN(C(=O)c2cscn2)[C@H]2CS(=O)(=O)C[C@H]21,-12.2%
14,Cc1cccc(CN2C[C@@H]3COC[C@]3(CNC(=O)N3CCCC3)C2)n1,-7.01%
15,Cn1cnc2c1C(COCC1CCOCC1)CN(Cc1ccccn1)C2 (centres undefined),-19.7%
16,COc1cccc(-c2noc(-c3ccc(NCC4CC4)nc3)n2)c1OC,36.1%
17,N#Cc1cccc(N2CCC3(CC2)Nc2ccccc2NC3=O)n1,-22.8%
18,N#Cc1cc(C#N)c(SCC(=O)Nc2ccc(F)cc2)nc1N,65.2%
19,CCc1cc(C(=O)N2CCC(c3cc4ncccc4cn3)CC2)on1,16.1%
20,COc1ccccc1-c1ccnc2nc(N3CCCCC3)[nH]c(=O)c12,71.7%
21,CCc1cnc(N2CC[C@H]3[C@@H]2CCC(=O)N3c2ccccc2)nc1,-13.3%
22,CN(C)C(=O)c1cc2c(nc1NCC1CC1)CCN(CC1CC1)CC2,-12.7%

row,Structure (SMILES),Percent Effect
1,Cc1cccc(N2CC[C@@H]3CN(C(=O)c4ccco4)CCO[C@@H]3C2)n1,-34.3%
2,c1cnc(N2CCC3(CC2)CC(NCC2CC2)c2ccccc23)nc1 (centres undefined),2.19%
3,N#CCCCS(=O)(=O)N1CCC(CSc2ccccc2)C1 (centres undefined),-31.5%
4,C1CCN(CCO[C@@H]2CC[C@H]3[C@H]2OCCN3CC2CCOCC2)C1,-4.73%
5,O=C(CC1CCCC1)N1C[C@H](OCc2ccncc2)[C@H]2OCCC[C@H]21,-0.106%
6,COc1cccc(C(O)CN2CCN(c3cccc(C)c3)CC2)c1 (centres undefined),0.857%
7,CC(=O)N1CCC(NC(=O)c2cc(Cl)ccc2-n2cnnn2)CC1,-14.8%
8,CC(C)CNC(=O)c1cc(C2CC2)nc2c1c(C1CCCN1)nn2C (centres undefined),-19.7%
9,Cc1nn(C)cc1-c1ccnc(N(C)Cc2ccoc2)n1,139%
10,CN1CCN(C(=O)[C@@H]2CCO[C@@H]3CCN(c4ncccn4)C[C@@H]32)CC1,-7.46%
11,Cc1cccc(CO[C@@H]2CC[C@H]3[C@H]2OCCN3Cc2nccs2)n1,-27.1%
12,Cc1cnc(N2CCC3(CCN(CC4CC4)C3=O)CC2)nc1,71.3%
13,C[C@H]1C[C@@H]2CCN(C(=O)c3cccn3C)C[C@H]2O1,-23.4%
14,Cc1cccc(-c2ccc(C(=O)NCCN(C)C3CC3)c(=O)[nH]2)c1,-29.9%
15,CN1CCCC(N2CCN(c3nc4ccccn4c3C#N)CC2)C1 (centres undefined),15.1%
16,CCCN1CCN(C(=O)c2cnccn2)[C@H]2CS(=O)(=O)C[C@H]21,-4.16%
17,O=C(c1ccco1)N1CC[C@@H]2O[C@H](COCCN3CCCC3)CC[C@@H]21,-19.5%
18,CC(C)N1Cc2cccc(NCC(=O)N(C)C)c2C1,-31.9%
19,O=C([C@H]1C[C@H]2OCC[C@H]2N(Cc2ccccn2)C1)N1CCCCO1,-14.6%
20,CC(C)N1[C@H](Cn2cncn2)C[C@@H]2CN(Cc3cccs3)CC[C@@H]21,2.62%
21,COc1cccc(N2CCN(C(=O)C(O)c3ccccc3Cl)CC2=O)c1 (centres undefined),55.5%
